23 sequences from the OligoGym collection can be followed below.
Note: reference of the scale not given here.

The first test concerns the target SERPINB7. Kind of test: pooled miR-30 sensor sort-seq; sequence = guide strand. Particulars: shRNA.
As for TTCTCTATCTTGAACTGAGGAA, the sensor-assay potency score (higher = more potent) is -0.416. Turning to TTGATTGTCATCCATCTCTCTG, the sensor-assay potency score (higher = more potent) is -0.525. Sequence TTCATAATTCTTCTCTATCTTG displayed a sensor-assay potency score (higher = more potent) of -0.438. The same measure, in the same setting: the same measure for TAAGATTTGTGCATCATCCTTG: 1.22; for TAGAAGAGTTTCCATATCCTGA: 0.0524. Sequence TACTTAGAGGTCATTCGCCTTG displayed a sensor-assay potency score (higher = more potent) of -0.685. Still for that read-out and setting: next, TTTTCTACAATATTACTTCCTG: 0.325; TTCTTCTCTATCTTGAACTGAG: -0.146. The sequence ATTTCCTTGATTGTCATCCATC displayed a sensor-assay potency score (higher = more potent) of -1.25. The same measure, in the same setting: next, TAATATTACGTCTAGTGTCTTC: -0.265. Same read-out and setting: next, TTCTACAATATTACTTCCTGTG: -0.132.

The next test concerns the target SERPINE2. The test is described as above. Particulars: shRNA.
Sequence ATTCTTAACAAACACGGCGTTA registered a sensor-assay potency score (higher = more potent) of -0.703.

Consider TTGATGAATCAAACATGTCAGT, for which the sensor-assay potency score (higher = more potent) was -0.681. The same measure, in the same setting: next, TTCCTCAGTACAGTGTTCCAGC: -0.117; TACAGTGTTCCAGCCATCCTGC: -0.935. Sequence TATTTTTGCAAAATTTGCCTTT showed a sensor-assay potency score (higher = more potent) of -0.263. The sequence TATTTTAGTGAATACATGCATT had a sensor-assay potency score (higher = more potent) of -0.736.

With TTAATATTTTACCAACTCCATT, the sensor-assay potency score (higher = more potent) was -1.64. In turn, TTTAACAGAACTATGAAAGATG showed a sensor-assay potency score (higher = more potent) of -0.755. Consider TTGTGCTACAGCTGTGAACTTG, for which the sensor-assay potency score (higher = more potent) was -0.393. In turn, TACAGCTGTGAACTTGGGCAGG had a sensor-assay potency score (higher = more potent) of -0.9. Regarding TTGTCAATCATATCCCTGGTTT, the sensor-assay potency score (higher = more potent) is -0.515. Same read-out and setting: the same measure for AACAGAAACACTTGCATCGAGT: -0.757.
